# VP16 counter: counter-screen for ROR gamma inhibitors: Gal4-VP16 reporter. Drosophila S2 Gal4-VP16 UAS-luciferase, luminescence, 20 h. Potency, µM (top dose mostly 53.6 µM), for the others: at the top dose activity, negative = inhibition, most hits filed as inhibitors. actives 3.5% (n = 310,000). AID 2546;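 also: Gal4-VP16 expression switched on by copper sulfate through the metallothionein promoter; % is scaled to controls: 0 for no effect and ±100 for the full control effect; nearly all actives have a fitted effect of over 50% in size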
# TGFb SMAD3 inh: inhibitors of TGF-b signaling. HepG2 CAGA-GFP TGF-b/SMAD3 reporter, GFP fluorescence, 18 h; TGF-beta stimulated, 500 pg/mL final. Potency, µM (top dose mostly 46.1 µM), for the others: top-dose activity, negative = inhibition, most hits filed as inhibitors. actives 1.2% (n = 410,000). AID 588855; also: % is scaled to controls: 0 for no effect and ±100 for the full control effect; nearly all actives have a fitted effect of over 65% in size
#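 GFP signal (ex488/em500-530) from TGF-beta-stimulated HEPG2 CAGA-GFP cells, 500 pg/mL final, 18 h at 37 degrees C in DMEM plus 1% FBS, normalized to unstimulated and DMSO-stimulated controls.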
# ATXN2 expr inh: ATXN2 expression inhibition | Potency, µM (highest dose often 57 µM), inactives show at the highest dose activity change, negative = inhibition, actives largely listed as inhibitors | HEK-293 ATXN2-luciferase reporter, luminescence, 24 h | actives 0.72% (n = 360,000); also: % is scaled to controls: 0 for no effect and ±100 for the full control effect; nearly all actives have a fitted effect of over 55% in size
#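 qHTS (up to 57 uM final) was run with 24 h compound exposure of reporter cells at 37 °C. Each well was multiplexed: SteadyGlo luminescence measured ATXN2-luciferase expression after a fluorogenic Gly-Phe-AFC viability readout (25 uM final).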
# RORgamma inh: ROR gamma (mouse) transcription inhibition; AID 2551; Potency, µM (highest dose often 53.6 µM), for the others: at the highest dose activity change, negative = inhibition, actives largely listed as inhibitors; actives 5.4% (n = 310,000); Drosophila S2 Gal4-RORgamma UAS-luciferase reporter, 20 h; P51450; also: % is scaled to controls: 0 for no effect and ±100 for the full control effect; nearly all actives have a fitted effect of over 60% in size
# Target sequence (P51450 whole entry, looked up, the tested form may be a part): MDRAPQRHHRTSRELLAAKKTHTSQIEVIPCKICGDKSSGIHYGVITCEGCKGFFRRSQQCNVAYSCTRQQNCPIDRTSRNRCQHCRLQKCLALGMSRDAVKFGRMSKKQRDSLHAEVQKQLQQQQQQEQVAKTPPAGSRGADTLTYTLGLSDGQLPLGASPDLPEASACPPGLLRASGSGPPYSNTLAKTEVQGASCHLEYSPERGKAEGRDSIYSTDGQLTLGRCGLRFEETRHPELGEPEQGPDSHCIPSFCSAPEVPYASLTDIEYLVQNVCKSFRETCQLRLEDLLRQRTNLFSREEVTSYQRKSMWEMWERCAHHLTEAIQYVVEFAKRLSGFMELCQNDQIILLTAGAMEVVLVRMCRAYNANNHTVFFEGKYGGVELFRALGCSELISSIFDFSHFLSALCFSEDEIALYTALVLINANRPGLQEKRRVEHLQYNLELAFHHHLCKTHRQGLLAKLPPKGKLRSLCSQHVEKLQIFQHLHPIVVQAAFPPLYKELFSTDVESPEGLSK
#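 Stable Schneider cell line, Gal4 DNA-binding domain fused to ROR gamma, UAS-luciferase. Cmpd 1 hr RT → CuSO4 700 uM final → 20 hr RT → luciferase reagent 10 min → luminescence.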
# HepG2 tox: counter-screen for TGF-b inhibitors: cytotoxicity in HepG2 cells; HepG2 CAGA-GFP viability, ATP luminescence, 18 h; Potency, µM (doses to about 46.1 µM), for the others: top-dose activity change, negative = cytotoxicity, most hits filed as cytotoxic; actives 0.76% (n = 410,000); AID 588856
#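 CellTiter-Glo luminescence gave cytotoxicity after 18 hours at 37 degrees C. The cells were HepG2 CAGA-GFP in 1% FBS DMEM, stimulated with 500 pg/mL TGF-beta after compound addition. %Activity was normalised to no-cell wells (complete cell-killing) and DMSO (no toxicity), and curves were fitted and classified.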
# S2 tox: viability counter-screen for ATXN expression inhibitors; S2 cells (HEK-293 line with an ATXN2-luciferase reporter) viability, CellTiter-Fluor protease fluorescence, 24 h; Potency, µM (doses to about 56.7 µM), hits mostly cytotoxic; actives 0.49% (n = 400,000); AID 651635; also: nearly all actives have a fitted effect of over 40% in size
# * marks the source's active call; other numbers are inactive results; i = inactive; ? = inconclusive; . = no result shown; ! = not confirmed by another sample; [ ] = another dose, or the depositor's remark. A selection: hits, their analogues and other compounds. The true share with any hit is near 6.1%. Calls follow the shape of the dose curve; as a rule, active = well fitted curve in the direction sought with a large enough effect; inconclusive = small, poorly fitted or top-dose-only effect, or another doubt; inactive = no such curve, though single readings can be large; an effect the other way counts as inactive or inconclusive. Potency is read from the fitted curve at half-maximal effect.
SMILES,VP16 counter,TGFb SMAD3 inh,ATXN2 expr inh,RORgamma inh,HepG2 tox,S2 tox
CCc1nc(SCc2ccc(OCC(C)C)cc2)n[nH]1,16µM*,-20%,2%,?,-30%,i
CC(C)C(=O)Nc1cccc(C(=O)Nc2nnc(CC(C)(C)C)s2)c1,.,-23%,5%,.,-17%,i
Cc1ccccc1S(=O)(=O)Cc1ccc(C(=O)N2CCN(c3cccc(Cl)c3)CC2)o1,.,-22%,?,.,-24%,?
O=C(NCCN1CCOCC1)c1ccc(/C=C2\Sc3ccccc3N(Cc3ccccc3F)C2=O)cc1,-5%,?,.,-11%,-49%,i
Cc1cccc(CN2C(=O)[C@@H]3Cc4c([nH]c5ccccc45)C(C)(C)N3C2=O)c1,.,?,?,.,-21%,?
CCCC(C)NC(=O)c1cccc(Oc2ccccc2)c1 (centres undefined),-15%,1%,19%,35µM*,-9%,i
CCN1CCN(Cc2ccc(NC(=O)c3cc(NC(=O)C(=O)c4c[nH]c5ccccc45)cc(OC)c3)cc2C(F)(F)F)CC1,?,?,14µM*!,?,11µM*!,16µM*
COCCNC(=O)CSc1nc2ccc(N3CCOCC3)cc2c(=O)n1Cc1ccc(OC)cc1,14µM*,2%,48%,10µM*,0%,i
CCOC(=O)c1c(-c2ccc(C)o2)csc1NC(=O)CSc1nnnn1-c1ccccc1,7.9µM*,1%,-10%,11µM*,-7%,i
Cc1ccc(N2C(=S)NC3c4cc(Cl)ccc4OC2(C)C3C(=O)N(C)C)cc1 (centres undefined),-20%,0%,-2%[11.3 µM],11µM*,-7%,i
Cc1ccc(Nc2nnc(SC/C(O)=C(\C#N)c3nc4ccccc4[nH]3)s2)c(C)c1,?,?,-1%,?,-25%,?
CC1CN(C(=S)Nc2ccccc2)N(c2ccccc2)C1 (centres undefined),-12%,1%,-2%,11µM*,-2%,i
NC(=O)/C=C\C(=O)Nc1cccc(C(F)(F)F)c1,13µM*,?,-33%,?,-34%,i
CC(=O)c1ccc(N2CCN(c3ncnc4c3c(-c3ccccc3)cn4-c3cccc(C)c3)CC2)cc1,.,-2%,.,.,-3%,.
Cc1ccc(C(=O)Nc2ccccc2C(=O)Nc2ccccn2)cc1Cl,16µM*,-2%,4%,?,-33%,i
CCC1(C)Cc2ccccc2C(=S)N1 (centres undefined),?,-4%,3%,8.9µM*,-9%,i
Cc1[nH]n(C2=NCCS2)c(=O)c1N=Nc1cccc(C(F)(F)F)c1,0.63µM*,?,?,0.28µM*,-13%,?
N#Cc1cnn2c(-c3ccccc3)ccnc12,6%,0%,15%,0%,-9%,i
Cn1c(CSc2nc3ccccc3s2)n[nH]c1=S,-6%[0.365 µM],-1%,-19%,?,6%,i
CN(C)c1nc(NCc2ccccc2)nc(N/N=C/c2ccccc2F)n1,6.3µM*,.,.,2.8µM*,.,.
CCCCn1c(SCC(=O)NCc2ccccc2)nc2ccc(N3CCOCC3)cc2c1=O,?,-3%,-9%,?,-16%,i
C[C@@H]1CN([C@@H](C)CO)C(=O)c2cc(C#CC3CCCCC3)cnc2O[C@@H]1CN(C)S(=O)(=O)c1ccc(F)cc1,.,?,?,.,-21%,20µM*
CN(C)c1ccc(CNC(=O)CN2C(=O)C3CCCCN3c3ccc(C(=O)N4CCCC4)cc32)cc1 (centres undefined),.,-2%,1%,.,-13%,i
Cc1ccccc1OCCNC(=O)CSc1ccc(C(F)(F)F)cc1[N+](=O)[O-],-4%,-15%,-14%,11%,-2%,i
Cc1ccc2c(=O)cc(C(=O)Nc3ccc(S(=O)(=O)N(C)c4ccccc4)cc3)oc2c1C,.,22%,2%,.,14%,i
SMILES,VP16 counter,TGFb SMAD3 inh,ATXN2 expr inh,RORgamma inh,HepG2 tox,S2 tox
CCCCN(C)C(=O)c1ccc(Nc2nc(C(N)Cc3ccc(C(F)(F)F)cc3)cs2)nc1 (centres undefined),.,?,-1%,.,11µM*,32µM*
COc1cccc(/C=N/NC(=O)C(=O)NCc2ccco2)c1O,6.3µM*,2%,-26%,4µM*,-30%,i
COc1cccc(CNc2nc(NC(C)C)nc3ccsc23)c1OC,.,?,-32%,.,-47%,?
COCCN1CCc2nc(SCC(=O)Nc3ccc(Br)cc3)[nH]c(=O)c2C1,.,-18%,11%,.,-33%,i
O=C(Nc1ccc(Br)cc1)c1ccc(F)c(S(=O)(=O)N2CCc3ccccc32)c1,.,11µM*,.,.,-34%,.
COc1cccc(CN2CCC(c3nnc(SCC4CCCO4)n3C)CC2)c1O (centres undefined),.,.,.,.,.,i
CCc1ccc(NC(=O)Cn2c(=O)n(CCC(=O)NCCc3ccc(Cl)cc3)c(=O)c3ccccc32)cc1,.,0%,9%,.,-2%,i
CCN(CC)S(=O)(=O)c1cccc(C(=O)N[C@H](C(=O)Nc2nc3ccccc3s2)C(C)C)c1,12%,?,10%,39%,-28%,i
CCC(=O)Nc1cccc(C(=O)/C=C/c2ccccc2)c1,?,?,?,16µM*,-95%,?
Fc1ccccc1NC(=S)NCc1ccc2c(c1)OCO2,-16%,-42%,1%,?,-35%,i
CSc1oc(-c2ccc(F)cc2)nc1S(=O)(=O)c1ccc(F)cc1,-1%,-2%,-3%,-2%,-32%,i
COc1cccc(/C=N/NC(=O)NC2CCCCC2)c1O,8.9µM*,3%,.,6.3µM*,-38%,.
O=C(O)Cc1ccc2sc(-c3ccccc3)nc2c1,-13%,0%,21%,-11%,-14%,i
Cc1cc(O)cc(O)c1C=NCc1ccco1,5.6µM*,20µM*,?,?,-69%,18µM*
NC(Cc1ccc(C(F)(F)F)cc1)c1csc(NC(=O)Nc2ccccc2)n1 (centres undefined),.,?,?,.,16µM*,.
CCOc1ccc(N=C(NN)c2ccc3ccccc3n2)cc1,?,?,-16%,10µM*,-21%,i
Cc1ccc(NC(=S)NC(NC(=O)c2ccccc2)C(Cl)(Cl)Cl)c(C)c1 (centres undefined),?,?,0%,?,-37%,?
CC1CN(C(=O)N2CCC(C(=O)NCCCc3ccccc3)CC2)c2cc(Cl)ccc2O1 (centres undefined),.,14µM*,.,.,-21%,.
CC(C)(C)c1cn(-c2ccc(Cl)cc2)c(=S)[nH]1,5.6µM*,-1%,18%,4.5µM*,10%,i
COc1ccc(N(CC(O)Cn2c3ccccc3c3ccccc32)S(=O)(=O)c2ccccc2)cc1 (centres undefined),-8%,?,-6%,30%,-34%,i
CCOc1ccc(NCc2cccn2-c2nnc(N3CCC(C(=O)NCCOC)CC3)s2)cc1,.,.,.,.,-4%,.
CCCOc1cccc(C(=O)NC(=S)Nc2cccc(C(F)(F)F)c2)c1,?,-30%,-8%,10µM*,-43%,i
CCC(O)CNc1nc(SC)nc2sc3c(c12)CCN(C)C3 (centres undefined),3%,2%,-14%,0%,-5%,i
COCCNc1nc2c(c(=O)n(C)c(=O)n2C)n1Cc1cccc(C(F)(F)F)c1,3.2µM*,?,-9%,-14%,-2%,i
Oc1ccc(N=Nc2ccc3c(c2)OCO3)c2ccccc12,0.63µM*,.,.,0.13µM*,.,.
O=C(C[n+]1ccccc1Br)c1ccc(F)cc1,.,12%,.,.,8%,.
